According to PubChem BioAssay AID1159580 (chemical genetic matrix, 2015):
Where “and” joins values, the source holds several entries; their conditions need not be identical. Identical values can stand only once. About 2,000 (36%) of roughly 5,500 compounds were called active. Inconclusive results (about 18%) are left out. Rule as the data show it: active = normalized growth mostly below about 0.91 (no sharp cut-off); inconclusive = no clear call, values can overlap the other calls; inactive = mostly above about 0.92. The list shows a part of the results.

Assay: chemical genetic growth profiling, strain panel (AID 1159580);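 also: tested at 20 µM; growth read once vehicle control cultures reached saturation at 30 °C; 1 = growth at the plate median or of vehicle wells; lower values mean less growth of the strain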
Conditions: S. cerevisiae deletion strains, growth OD

Measured: normalized growth

COc1cc2c(cc1OC)C(=O)C(CC1CCN(Cc3ccccc3)CC1)C2 (stereo not given)
active: locus YAL026C, strain drs2, stronger effect = lower value 0.606 | locus YDL074C, strain BRE1, stronger effect = lower value 0.734 | locus YDL134C, strain PPH21, stronger effect = lower value 0.798 | locus YDR101C, strain arx1, stronger effect = lower value 0.904 | locus YDR137W, strain rgp1, stronger effect = lower value 0.627 | locus YDR162C, strain NBP2, stronger effect = lower value 0.807 | locus YDR318W, strain mcm21, stronger effect = lower value 0.913 | locus YDR502C, strain sam2, stronger effect = lower value 0.834 | locus YER167W, strain BCK2, stronger effect = lower value 0.829 | locus YGL248W, strain PDE1, stronger effect = lower value 0.818 | locus YGL253W, strain hxk2, stronger effect = lower value 0.891 | locus YGR078C, strain PAC10, stronger effect = lower value 0.821 | locus YGR135W, strain pre9, stronger effect = lower value 0.787 | locus YGR229C, strain SMI1, stronger effect = lower value 0.523 | locus YGR252W, strain gcn5, stronger effect = lower value 0.742 | locus YHR129C, strain ARP1, stronger effect = lower value 0.876 | locus YJL187C, strain SWE1 (second series), stronger effect = lower value 0.849
0.657 (active) and 1.01 (inactive): locus YJL095W, strain BCK1, stronger effect = lower value
inactive: locus YAL013W, strain DEP1, stronger effect = lower value 0.953 | locus YAL021C, strain ccr4, stronger effect = lower value 0.942 | locus YAL030W, strain snc1, stronger effect = lower value 1.01 | locus YBL061C, strain skt5, stronger effect = lower value 0.974 | locus YBR009C, strain hhf1, stronger effect = lower value 0.975 | locus YBR021W, strain FUR4, stronger effect = lower value 1.03 | locus YBR023C, strain chs3, stronger effect = lower value 0.988 | locus YBR171W, strain sec66, stronger effect = lower value 1.03 | locus YBR229C, strain ROT2, stronger effect = lower value 1.01 | locus YBR279W, strain paf1, stronger effect = lower value 0.972 | locus YCL011C, strain gbp2, stronger effect = lower value 0.978 | locus YCL016C, strain dcc1, stronger effect = lower value 0.986 | locus YCL029C, strain bik1, stronger effect = lower value 0.989 | locus YCL061C, strain MRC1, stronger effect = lower value 0.967 | locus YCL069W, strain vba3, stronger effect = lower value 1.02 | locus YCR088W, strain abp1, stronger effect = lower value 1.01 | locus YDL005C, strain med2, stronger effect = lower value 1.03 | locus YDL035C, strain GPR1, stronger effect = lower value 0.869 | locus YDL040C, strain nat1, stronger effect = lower value 0.981 | locus YDL101C, strain DUN1, stronger effect = lower value 0.948 | locus YDL185W, strain tfp1, stronger effect = lower value 0.998 | locus YDL192W, strain arf1, stronger effect = lower value 0.926 | locus YDR001C, strain nth1, stronger effect = lower value 1.02 | locus YDR069C, strain doa4, stronger effect = lower value 0.935 | locus YDR150W, strain NUM1, stronger effect = lower value 0.977 | locus YDR159W, strain sac3, stronger effect = lower value 0.953 | locus YDR195W, strain ref2 1.08 | locus YDR297W, strain sur2, stronger effect = lower value 0.989 | locus YDR334W, strain swr1, stronger effect = lower value 1.02 | locus YDR335W, strain msn5, stronger effect = lower value 0.999 | locus YDR388W, stronger effect = lower value 0.998 | locus YDR392W, strain spt3, stronger effect = lower value 1.09 | locus YEL003W, strain gim4, stronger effect = lower value 0.988 | locus YEL037C, strain rad23, stronger effect = lower value 1.02 | locus YEL061C, strain CIN8 (second series), stronger effect = lower value 1.04 | locus YEL061C, strain CIN8, stronger effect = lower value 1.06 | locus YER015W, strain faa2, stronger effect = lower value 0.947 | locus YER016W, strain bim1, stronger effect = lower value 1 | locus YER110C, stronger effect = lower value 0.992 | locus YER111C, strain swi4, stronger effect = lower value 1.02 | locus YER155C, strain BEM2 (second series), stronger effect = lower value 1.02 | locus YER155C, strain BEM2, stronger effect = lower value 1.01 | locus YFR010W, strain ubp6, stronger effect = lower value 1.03 | locus YGL078C, strain dbp3, stronger effect = lower value 0.976 | locus YGL086W, strain mad1, stronger effect = lower value 0.954 | locus YGL167C, strain pmr1, stronger effect = lower value 0.961 | locus YGL173C, strain kem1, stronger effect = lower value 1.01 | locus YGL227W, strain vid30, stronger effect = lower value 1.06 | locus YGL240W, strain doc1, stronger effect = lower value 0.994 | locus YHR013C, strain ard1, stronger effect = lower value 0.955 | locus YHR027C, strain rpn1, stronger effect = lower value 0.99 | locus YHR030C, strain SLT2, stronger effect = lower value 0.94 and 0.973 | locus YHR079C, strain IRE1 (second series), stronger effect = lower value 0.951 | locus YHR079C, strain IRE1, stronger effect = lower value 0.949 | locus YHR094C, strain hxt1, stronger effect = lower value 1 | locus YHR142W, strain chs7, stronger effect = lower value 0.919 | locus YHR200W, strain rpn10, stronger effect = lower value 0.973 | locus YIL066C, strain RNR3, stronger effect = lower value 0.896 | locus YIL073C, strain SPO22, stronger effect = lower value 0.904 | locus YIL125W, strain kgd1, stronger effect = lower value 1.01 | locus YIR030C, strain dcg1, stronger effect = lower value 0.985 | locus YJL092W, strain hpr5, stronger effect = lower value 1.02 | locus YJL095W, strain BCK1 (second series), stronger effect = lower value 0.994 | locus YJL115W, strain asf1, stronger effect = lower value 1.02 | locus YJL129C, strain trk1, stronger effect = lower value 0.896 | locus YJL134W, strain LCB3, stronger effect = lower value 0.996 | locus YJL154C, strain vps35, stronger effect = lower value 1.01 | locus YJL164C, strain tpk1, stronger effect = lower value 1 | locus YJL166W, strain qcr8, stronger effect = lower value 0.931 | locus YJL168C, strain set2, stronger effect = lower value 0.998 | locus YJL187C, strain SWE1, stronger effect = lower value 0.975 | locus YJR043C, strain POL32, stronger effect = lower value 0.872
